Screening results as filed in PubChem BioAssay.
IDE exosite inh: exo-site inhibitors of human insulin-degrading enzyme | z-score at 20 µM | purified IDE, FL-6b probe fluorescence polarization; active compounds read low | 17,000 tested, 6.3% active | P14735;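 active means z-score of -3 or lower, meaning strong loss of probe binding signal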;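 further: His-tagged human IDE residues 42-1019 made in E. coli with 30 nM FL-6b probe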
Target sequence (P14735 42-1019 limits assumed): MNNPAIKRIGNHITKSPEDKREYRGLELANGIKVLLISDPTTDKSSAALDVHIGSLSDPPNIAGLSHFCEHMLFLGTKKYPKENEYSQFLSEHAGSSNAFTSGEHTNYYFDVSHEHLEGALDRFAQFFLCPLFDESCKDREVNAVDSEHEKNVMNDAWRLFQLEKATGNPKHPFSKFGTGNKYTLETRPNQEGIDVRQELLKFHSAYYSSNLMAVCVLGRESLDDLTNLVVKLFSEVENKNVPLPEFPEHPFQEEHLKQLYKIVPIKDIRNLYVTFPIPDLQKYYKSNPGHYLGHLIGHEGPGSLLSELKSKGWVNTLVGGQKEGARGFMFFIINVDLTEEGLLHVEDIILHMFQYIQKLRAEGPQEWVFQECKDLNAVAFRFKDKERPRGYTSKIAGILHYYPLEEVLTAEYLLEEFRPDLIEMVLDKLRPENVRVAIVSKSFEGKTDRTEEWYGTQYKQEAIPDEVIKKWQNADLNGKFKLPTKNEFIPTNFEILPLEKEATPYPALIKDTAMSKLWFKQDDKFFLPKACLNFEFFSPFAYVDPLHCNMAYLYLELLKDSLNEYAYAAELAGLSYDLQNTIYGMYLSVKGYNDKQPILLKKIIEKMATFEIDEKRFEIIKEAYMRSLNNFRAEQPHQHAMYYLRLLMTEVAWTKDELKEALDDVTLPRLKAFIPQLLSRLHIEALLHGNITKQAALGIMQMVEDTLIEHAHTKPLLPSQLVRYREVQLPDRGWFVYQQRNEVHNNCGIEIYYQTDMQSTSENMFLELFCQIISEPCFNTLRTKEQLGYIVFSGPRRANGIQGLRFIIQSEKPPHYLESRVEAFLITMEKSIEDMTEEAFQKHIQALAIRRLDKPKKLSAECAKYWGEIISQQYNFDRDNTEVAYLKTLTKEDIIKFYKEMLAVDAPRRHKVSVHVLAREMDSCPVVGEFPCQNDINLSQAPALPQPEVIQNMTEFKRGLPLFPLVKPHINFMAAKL
Numbers without * were called inactive. The entries come from a sample that favours hits as a whole.

SMILES	IDE exosite inh
O=C(c1ccc(F)cc1)N1CC(=O)N2[C@H](CO)[C@H](c3ccc(-c4cccnc4)cc3)[C@@H]2C1	0.16
COc1ccccc1-c1ccccc1[C@@H]1[C@H](C#N)N(C(=O)CN(C)C)[C@H]1CO	-0.82
O=C(NC1CCCCC1)N1CC(=O)N2[C@H](C1)[C@@H](c1ccc(-c3ccccc3)cc1)[C@@H]2CO	-9.1*
COc1ccccc1-c1ccc([C@H]2[C@@H](CO)N3CCCCN(C(=O)c4ccncc4)C[C@@H]23)cc1	-1.1
CCCC#Cc1ccc([C@@H]2[C@@H](CO)N3CCCCN(S(=O)(=O)CC)C[C@@H]23)cc1	-2.1
Cn1cnc(S(=O)(=O)N2CCCCN3[C@@H](CO)[C@@H](c4ccc(-c5ccccc5)cc4)[C@@H]3C2)c1	-5.6*
CN(C)CC(=O)N1[C@@H](C#N)[C@@H](c2ccc(-c3ccccc3F)cc2)[C@@H]1CO	0.95
CCCNC(=O)N1CCC2(CC1)CN(C(=O)COC)[C@H](CO)c1[nH]c3cc(OC)ccc3c12	-0.62
CCC(=O)N1CC(=O)N2[C@H](CO)[C@H](c3ccc(C#Cc4cccc(F)c4)cc3)[C@@H]2C1	-7*
COc1cccc(-c2ccc([C@H]3[C@@H](CO)N4CCCCN(S(=O)(=O)c5cccs5)C[C@H]34)cc2)c1	0.91
CCC(=O)NC[C@@H]1[C@@H](c2ccc(-c3cccc(F)c3)cc2)[C@@H](CO)N1C(=O)CC	1.8
COc1cccc(-c2ccc([C@H]3[C@@H](C#N)N(C(=O)c4ccccn4)[C@@H]3CO)cc2)c1	-4.3*
OC[C@H]1[C@H](c2ccc(-c3ccccc3)cc2)[C@H]2CN(CCC(F)(F)F)CCCCN21	0.51
COc1cccc(C#Cc2ccc([C@H]3[C@@H](CO)N4C(=O)CN(C(=O)c5ccncc5)C[C@@H]34)cc2)c1	-7.3*
COCC(=O)N1CC(=O)N2[C@@H](CO)[C@@H](c3ccc(C#Cc4cccc(OC)c4)cc3)[C@@H]2C1	-7*
O=C(C1CCOCC1)N1CC(=O)N2[C@H](CO)[C@@H](c3ccc(Br)cc3)[C@H]2C1	0.54
O=C(c1ccccn1)N1CC(=O)N2[C@H](C1)[C@@H](c1ccc(C#CCc3ccccc3)cc1)[C@@H]2CO	0.38
COCC#Cc1ccc([C@H]2[C@H](CO)N3C(=O)CN(C(=O)C4CCC4)C[C@@H]23)cc1	-0.14
COc1cccc(C(=O)Nc2ccc3c(c2)C(=O)N(C)[C@H]2CC[C@@H](CC(=O)N[C@H](C)c4ccccc4)O[C@@H]2CO3)c1	-3.6*
CN1C(=O)c2cc(NC(=O)Nc3ccccc3Cl)ccc2OC[C@@H]2O[C@@H](CC(=O)NCCCN3CCOCC3)CC[C@H]21	-1
O=C(c1cnccn1)N1CC(=O)N2[C@H](CO)[C@@H](c3ccc(/C=C/c4ccccc4)cc3)[C@H]2C1	-6.5*
N#C[C@@H]1N[C@@H](CO)[C@H]1c1ccc(C#CC2CCCCC2)cc1	1.6
O=C(C1CC1)N1CC(=O)N2[C@H](C1)[C@@H](c1ccc(-c3ccccc3F)cc1)[C@@H]2CO	-8.1*
COCC(=O)N1[C@H](CO)[C@H]2c3ccccc3N(C)C[C@H]21	2.2
CCCC#Cc1ccc([C@@H]2[C@@H](CO)N3CCCCN(Cc4cncnc4)C[C@H]23)cc1	3.7
SMILES	IDE exosite inh
COc1ccc(C#Cc2ccc([C@H]3[C@@H](CO)N4CCCCN(C)C[C@H]34)cc2)cc1	2
COc1cccc(NC(=O)N2CC3(C2)[C@@H](c2ccccc2)[C@@H](CO)N3C(C)=O)c1	1.4
O=S(=O)(c1ccc(F)cc1)N1CCCCN2[C@H](C1)[C@@H](c1ccc(-c3cncnc3)cc1)[C@@H]2CO	0.5
C[C@H]1CN([C@@H](C)CO)C(=O)c2cc(C#Cc3ccccc3)cnc2O[C@@H]1CN(C)C(=O)c1ccccc1	-0.37
COc1cccc(-c2ccc(C3[C@H]4CNC[C@@H]3N4C(=O)Nc3cc(F)ccc3F)cc2)c1 (stereo partly drawn)	3.7
Cn1cnc(S(=O)(=O)N2CCCCN3[C@H](CO)[C@@H](c4ccc(-c5cccc(F)c5)cc4)[C@H]3C2)c1	0.035
Cc1cccc(-c2ccc([C@H]3[C@@H](CO)N4C(=O)CN(C(=O)c5cccnc5)C[C@H]34)cc2)c1	-15*
COc1ccc(S(=O)(=O)N2CCCCN3[C@H](CO)[C@@H](c4ccc(C#CC5CC5)cc4)[C@H]3C2)cc1	3.2
COc1cccc(-c2ccc([C@@H]3[C@@H](CO)N4CCCCN(C(=O)NC(C)C)C[C@@H]34)cc2)c1	-6*
C[C@H](NC(=O)[C@@H]1[C@@H](CO)[C@@H]2Cn3c(ccc(-c4ccccc4)c3=O)[C@@H]2N1C)c1ccccc1	-0.28
CCCC#Cc1ccc([C@@H]2[C@@H](CO)N3C(=O)CN(C(=O)c4ccccn4)C[C@H]23)cc1	0.41
O=C(C[C@@H]1CC[C@@H]2[C@H](COC[C@H](O)CN2Cc2nccs2)O1)NCc1ccccc1Cl	-0.59
COc1ccc(NC(=O)N2CCCCN3[C@H](CO)[C@@H](c4ccc(-c5ccccc5C)cc4)[C@H]3C2)cc1	-1.1
COc1ccc(C#Cc2ccc([C@H]3[C@@H](CO)N4C(=O)CN(C(=O)c5ccccc5)C[C@H]34)cc2)cc1	2.2
CS(=O)(=O)N1CC2(C1)[C@@H](c1ccccc1)[C@@H](CO)N2Cc1ccccc1	-1.5
O=C(c1cccc(F)c1)N1CCCCN2[C@H](CO)[C@H](c3ccc(-c4ccncc4)cc3)[C@@H]2C1	1.8
CC[C@@H]1C/C=C\CCNC(=O)C[C@H](c2ccccc2)C(=O)N1	-0.11
CCCNC(=O)N[C@H]1C=C[C@H](CC(=O)N2CCN(C)CC2)O[C@H]1CO	3
CC(=O)N1[C@@H](CO)[C@@H]2c3ccccc3N(S(=O)(=O)c3ccccc3C)C[C@@H]21	2
CN1CCN(C(=O)[C@@H]2[C@@H](CO)[C@@H]3Cn4c(ccc(-c5ccncc5)c4=O)[C@@H]3N2CC2CC2)CC1	1.2
CN(C)C(=O)c1ccc(-c2ccc([C@@H]3[C@H](C#N)N[C@H]3CO)cc2)cc1	-0.43
OC[C@H]1[C@H](c2ccc(-c3ccccc3F)cc2)[C@@H]2CN(Cc3cncnc3)CCCCN12	2.2
COc1ccc(-c2ccc([C@@H]3[C@@H](CO)N(C(=O)C4CCOCC4)[C@H]3C#N)cc2)cc1	-1
N#C[C@@H]1[C@H](c2ccc(C#Cc3ccccc3F)cc2)[C@H](CO)N1C(=O)C1CC1	-2.4
COc1cccc(C#Cc2ccc([C@@H]3[C@@H](C#N)N(C(=O)C4CCC4)[C@@H]3CO)cc2)c1	4.2
SMILES	IDE exosite inh
COc1cccc(C(=O)Nc2ccc3c(c2)C(=O)N(C)[C@H]2CC[C@@H](CC(=O)N[C@@H](C)c4ccccc4)O[C@H]2CO3)c1	-3.3*
CN1C(=O)c2cc(NC(=O)c3cccc(F)c3)ccc2OC[C@@H]2O[C@@H](CC(=O)NCc3ccccc3Cl)CC[C@@H]21	-1.1
Cc1ccc(S(=O)(=O)Nc2ccc3c(c2)C(=O)N(C)[C@H]2CC[C@@H](CC(=O)NCCc4ccncc4)O[C@H]2CO3)cc1	0.06
COc1ccc(S(=O)(=O)N2CCCCN3[C@H](C2)[C@@H](c2ccc(C#CC(C)C)cc2)[C@@H]3CO)cc1	2.6
CCCNC(=O)N1CC(=O)N2[C@H](CO)[C@H](c3ccc(-c4ccccc4)cc3)[C@@H]2C1	-2.2
O=C1CN(Cc2ccccc2)C[C@H]2[C@H](c3ccc(Br)cc3)[C@@H](CO)N12	-2.9
